Drawing on PubChem BioAssay AID1508611 (The Scripps Research Institute Molecular Screening Center, 2020), this text covers activation for 60 molecules.

The whole screen tested about 6,700 compounds, of which about 20 (0.3%) were called active. Shown is part of a subset that was picked to be rich in actives. A number with no mark means an inactive call.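 The calls were made as follows: active = mean percent activation in the counterscreen above 29.09%; inactive = the rest.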

Sequence of Glucose-dependent insulinotropic receptor (Homo sapiens) (Q8TDV5 whole entry, looked up): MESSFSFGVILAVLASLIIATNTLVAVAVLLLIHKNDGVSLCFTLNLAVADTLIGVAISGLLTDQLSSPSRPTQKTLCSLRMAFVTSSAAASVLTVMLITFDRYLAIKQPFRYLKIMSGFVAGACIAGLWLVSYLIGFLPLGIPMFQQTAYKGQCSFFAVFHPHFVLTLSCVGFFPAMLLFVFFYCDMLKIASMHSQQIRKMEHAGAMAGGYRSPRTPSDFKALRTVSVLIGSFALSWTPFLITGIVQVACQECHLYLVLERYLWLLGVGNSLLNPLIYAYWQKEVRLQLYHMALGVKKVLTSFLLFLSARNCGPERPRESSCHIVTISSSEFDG

This experiment concerns the target Glucose-dependent insulinotropic receptor (Homo sapiens) (UniProt Q8TDV5). The experiment can be described thus: GPR119 activators in beta-arrestin cells, counter-screen for GPR151 activator project, cell-based, PathHunter beta-arrestin, luminescence, triplicate (AID 1508611).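 Also: counterscreen on off-target GPR119 to flag nonselective hits from the GPR151 activator screen.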 As to conditions: 90 min, at 11.2 µM, active compounds read high, 0 = compound-well median, 100 = enzyme-acceptor control.
Turning to `O=CN1CCN(CCC(=O)Nc2ccccc2)CC1`, the activation was -6.54%.

As for `COc1cc2nc(-c3cccc(C(C)=O)c3)nc(Nc3ccc(N4CCOCC4)cc3)c2cc1OC`, the activation was 1.25%.

Take `COc1cccc(/C=C(\C#N)c2nc3ccc(C)cc3[nH]2)c1OC`: the activation was 17.6%.

As to `COc1ccc(-c2cc(N)n(S(=O)(=O)c3ccccc3)n2)c(OC)c1`, the activation was -9.92%.

As for `O=C(COc1ccc(CO)cc1)Nc1ccc(Cl)c(Cl)c1`, the activation is -3.53%.

With `CCCn1ncc(CN2CCCC(N3CCC(CO)CC3)C2)c1C` (stereo not given), the activation is 1.74%.

`CC1CCN(C(=O)C(NS(=O)(=O)c2ccc3c(c2)oc(=O)n3C)C(C)C)CC1` (stereo not given): the activation was 6.52%.

In the case of `COc1ccc(NC(=S)N2CCN(S(=O)(=O)c3ccc(F)cc3)CC2)c(OC)c1`, the activation is -3.67%.

In the case of `COCCNC(=S)N1CCN(c2ccccc2OC)CC1`, the activation was -11.2%.

On to `O=C(CN1C(=O)S/C(=C\c2ccc(Cl)s2)C1=O)Nc1ccccc1F`, for which the activation was -11%.

`CC(C)n1c(Nc2ccc3ncccc3c2)nc2c(NC3CC3)ncnc21`: the activation is 3.65%.

On to `COc1ccccc1C1CCCN1C(=O)C1CCN(c2nc(C)c3ccccc3n2)CC1` (stereo not given), for which the activation was 0.39%.

Consider `COc1ccc(C(=O)Nc2ccc(S(=O)(=O)NC(C)C)cc2)cc1`, for which the activation was 13.4%.

Take `O=C(NCCOc1ccccc1)c1cnc(N2CCN(c3ccccn3)CC2)s1`: the activation is 1.31%.

`COC(=O)CN1C=C(C(=O)OC)C(c2ccc(OC)c(O)c2)C(C(=O)OC)=C1`: the activation was 20.6%.

For the molecule `Cc1ccc(NC(=O)CSc2nnc(-c3ccc(N)cc3)n2C)cc1Cl`, the activation is 5.44%.

`O=C(/C=C/Nc1ccccc1NS(=O)(=O)c1ccc([N+](=O)[O-])cc1)c1ccco1`: the activation is -7.75%.

Regarding `COc1ccccc1C1C(C(N)=O)=C(C)Nc2nc(CCCO)nn21` (stereo not given), the activation is -6.42%.

On to `Cc1nc2cc(C(=O)NCc3ccc4c(c3)OCO4)ccc2n1-c1ccc(OCc2ccccc2)cc1`, for which the activation is -11.3%.

As to `CCOC(=O)c1sc(NC(=O)CSc2ncccn2)c(C#N)c1C`, the activation is 2.97%.

`CC(C)c1ccc(Nc2nccn3c(-c4cccc(CO)c4)cnc23)cc1`: the activation was 15.7%.

As for `COc1ccc(Nc2nc(-c3ccc(F)cc3)cs2)c(OC)c1`, the activation is 5.77%.

On to `CCOC(=O)c1cccc(NC(=O)CCCOc2ccc(OC)cc2)c1`, for which the activation is -2.39%.

Turning to `CC(C(=O)NCCN1CCOCC1)n1c2ccccc2c2cn[nH]c(=O)c21` (stereo not given), the activation is 5.53%.

With `CCC(=O)Nc1cc(C(=O)O)ccc1C`, the activation is 0.03%.

For the molecule `O=C(CN1C(=O)c2ccccc2C1=O)NC(c1ccccc1)c1ccc(Br)cc1` (stereo not given), the activation was -12.4%.

For `C=CCn1c(=O)c2ccc(C(=O)NCc3ccc4c(c3)OCO4)cc2n(CC(N)=O)c1=O`, the activation is 5.23%.

`O=C(CN1C(=O)CCC1=O)Nc1ccc(S(=O)(=O)N2CCOCC2)cc1`: the activation is 9.75%.

Regarding `O=C(Cn1c(=O)n(Cc2cccs2)c(=O)c2cccnc21)Nc1ccc(F)cc1`, the activation is -1.72%.

As to `COc1ccc(OC)c(S(=O)(=O)Oc2ccc(Cl)c3cccnc23)c1`, the activation is 14.7%.

For `CCc1ccc(S(=O)(=O)NCCOc2cc(N3CCOCC3)ncn2)cc1`, the activation is 0.5%.

For `O=C(N/N=C/c1cc(Cl)ccc1O)c1cc(-c2ccccc2)n[nH]1`, the activation is -13.8%.

For `C#CCOc1ccc(Br)cc1/C=C1\NC(=S)N(C)C1=O`, the activation is -3.86%.

Take `CCSc1nc2sccn2c(=O)c1C(=O)NC(Cc1ccccn1)C(F)(F)F` (stereo not given): the activation was -3.52%.

Regarding `CC12CCC(C(=O)Nc3ncc(Cl)cc3Cl)(CC1=O)C2(C)C` (stereo not given), the activation was -5.44%.

As to `Cc1ccc(-c2nnc(N3CCOCC3)c3ccccc23)cc1S(=O)(=O)N1CCN(C)CC1`, the activation is -11.5%.

`COc1ccc([N+](=O)[O-])cc1NC(=O)C1CC(Cl)=CCC1C(=O)O` (stereo not given): the activation is -0.8%.

For the molecule `COc1cc(OC)cc(C(=O)Nc2ccc3c4c(cccc24)CC3)c1`, the activation was 9.11%.

On to `Cc1ccc(C2=NC(c3cc(Br)ccc3F)NC(c3cc(Cl)ccc3O)C2)cc1` (stereo not given), for which the activation is 6.67%.

For the molecule `O=C(O)COc1ccc(N2C(=O)C(=O)/C(=C(\O)c3ccccc3)C2c2ccc(Cl)cc2Cl)cc1` (stereo not given), the activation is 1.15%.

`CCCN1C(=O)c2ccc(C(=O)Nc3ccc(C(C)=O)cc3)cc2C1=O`: the activation was 0.52%.

Regarding `COc1ccc(OC)c(NC(=O)CSc2nnc3[nH]c(=O)c(C)c(C)n23)c1`, the activation was 3.38%.

Turning to `CCOC(=O)C1=C(CC)OC(N)=C(C#N)C1c1ccc(C(F)(F)F)cc1` (stereo not given), the activation is -9.1%.

For the molecule `O=C(CCc1nnc(CCCCc2ccccc2)o1)N1CCC(N2CCSCC2)CC1`, the activation was 0.58%.

As to `CS(=O)(=O)N(CC(=O)Nc1ccc(F)cc1F)c1ccc(F)cc1`, the activation was -2.79%.

On to `CCN1/C(=C/c2ccc3cc(C)ccc3[n+]2CC)Sc2ccc(-c3ccccc3)cc21`, for which the activation was 0.91%.

In the case of `C=CCN(c1ccc(C(=O)Nc2ccc(OCc3ccccc3)cc2)cc1)S(C)(=O)=O`, the activation is -10.1%.

As to `CC1(C(=O)Nc2cccc(C(F)(F)F)c2)CC2c3ccccc3C1c1ccccc12` (stereo not given), the activation was 0.35%.

On to `COc1cccc(-c2nnc(NC(=O)CSc3ccccc3)o2)c1`, for which the activation is 6.53%.

For the molecule `CC1(c2ccccc2NC(=O)c2ccc([N+](=O)[O-])cc2)CC1`, the activation was 0.99%.

`CC(/C=N\NC(=O)CSc1nc(C)cc(C)n1)=C\c1ccccc1`: the activation was -12.7%.

Turning to `COc1ccc(C=C(C#N)C#N)c(CSc2ccccn2)c1`, the activation was 14.8%.

Turning to `COCCNC(=O)c1cc2c(=O)n3ccccc3nc2n(CCc2ccccc2)c1=N`, the activation is 3.06%.

`O=c1[nH]c(=S)[nH]c(O)c1C=Nc1ccc(F)c(Cl)c1`: the activation was 5.32%.

`Cc1nnc(SCC(=O)NCc2ccccc2)s1`: the activation was -8.49%.

For `COc1ccc(N2C(=O)C(Cl)=C(Nc3ccc(C)cc3)C2=O)cc1`, the activation is 9.02%.

With `CCN(CC)S(=O)(=O)c1ccc(C)c(NS(=O)(=O)c2cccc(C#N)c2)c1`, the activation is -6.36%.

Turning to `N#Cc1ccc(N2CCN(CCCNC(=O)Nc3ccccc3)CC2)cc1`, the activation was -8.24%.

For `CCOc1ccc(C(=O)Nc2nnc(CC)s2)cc1[N+](=O)[O-]`, the activation was -8.62%.

`O=C(N/N=C/c1cccc(Cl)c1Cl)c1cccs1`: the activation was -19.1%.
